Values without a mark were called inactive. How the calls were made is not given here.

The subject of this test is Aerobactin synthetase IucA (Klebsiella pneumoniae hvKP1). Put plainly: IucA enzyme inhibition, primary screen, biochemical, Spectrum library (AID 1346200).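 Further: 100% = wells without compound and 0% = wells lacking enzyme.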 Conditions: malachite green pyrophosphate, A620, at 8 µM, hits give low values.
On to `NCCCC(O)(P(=O)(O)O)P(=O)(O)O`, for which the activity remaining is 112%. Regarding `C=CCCCCCCCCCCCC(O)CC(O)CO` (centres undefined), the activity remaining is 76.1%. Take `O=C1c2cccc(O)c2C(=O)c2c(O)cccc21`: the activity remaining was 93.6%. In the case of `Cc1ccc(C)c(OCCCC(C)(C)C(=O)O)c1`, the activity remaining is 116%. On to `CC(C)N=C(N)/N=C(\N)Nc1ccc(Cl)cc1`, for which the activity remaining is 102%.

In the case of `COC(=O)Nc1nc2ccc(S(=O)c3ccccc3)cc2[nH]1` (centres undefined), the activity remaining was 110%. As for `COC(=O)c1c(Cl)c(Cl)c(C(=O)OC)c(Cl)c1Cl`, the figure is 110%; as for `COc1cc(NC(C)CCCN)c2ncccc2c1` (centres undefined), 123%; as for `CC1(C)C[C@@H](O)[C@]2(C)CC[C@]3(C)C(=CCC4[C@@]5(C)CC[C@H](O)[C@](C)(CO)C5CC[C@]43C)[C@@H]2C1` (some centres undefined), 100%. Under `Cc1c(NC(C)C)c(=O)n(-c2ccccc2)n1C` stands 105%; under `COc1c(OC)c2occc2c2oc(=O)ccc12`, 122%. As to `Cc1cccc(N(C)C(=S)Oc2ccc3ccccc3c2)c1`, the activity remaining was 116%. `OCC(O)CN1CCN(c2ccccc2)CC1` (centres undefined): the activity remaining was 107%.

Consider `CC[C@@]1(O)C(=O)OCc2c1cc1n(c2=O)Cc2cc3c(CN(C)C)c(O)ccc3nc2-1`, for which the activity remaining was 121%.

For `Nc1ccc(C(=O)O)c(O)c1` (tested in a mixture with another compound), the activity remaining was 86.3%. Regarding `CCCc1nc(C)c2c(=O)[nH]c(-c3cc(S(=O)(=O)N4CCN(CC)CC4)ccc3OCC)nn12`, the activity remaining was 111%. Turning to `CC(=O)Oc1cc2c(c(C)c1OC(C)=O)CC1OC13[C@@]2(C)CC[C@@]1(C)C2C[C@](C)(C(=O)O)CC[C@]2(C)CC[C@]31C` (some centres undefined), the activity remaining was 101%. Regarding `Cc1c(N(C)C)c(=O)n(-c2ccccc2)n1C`, the activity remaining was 123%.

As for `COC1=CC(=O)C[C@@H](C)[C@]12Oc1c(Cl)c(OC)cc(OC)c1C2=O`, the activity remaining was 115%. With `CC(=O)O[C@H]1C[C@@H](OC(C)=O)C(C)(C)C2C[C@@H](OC(C)=O)[C@@]3(C)C4=CC(=O)O[C@@H](c5ccoc5)[C@]4(C)CCC3[C@]21C` (some centres undefined), the activity remaining was 102%.

With `CC1/C(=N/O)C[C@@H]2C[C@H]1C2(C)C` (some centres undefined), the activity remaining was 110%.

For the compound `COc1ccc(C(C)=O)c(O)c1`, the activity remaining was 83.8%.

Consider `C[C@@H](N)CO`, for which the activity remaining is 106%. For the compound `COC(=O)C[C@H]1C(C)(C)C(=O)[C@@H]2CC3C4=CC(=O)O[C@@H](c5ccoc5)[C@]4(C)CCC3C1(C)C2=O` (some centres undefined), the activity remaining was 120%. Regarding `CO/N=C(/C(=O)N[C@@H]1C(=O)N2C(C(=O)O)=C(COC(C)=O)CS[C@H]12)c1csc(N)n1`, the activity remaining was 117%. Regarding `C[C@]12C=CC(=O)C=C1CCC1C2C(=O)C[C@@]2(C)C1CC[C@]2(O)C(=O)CO` (some centres undefined), the activity remaining was 101%. For the compound `O=c1cc(-c2ccc(O)cc2)oc2cc(O[C@@H]3O[C@H](CO)[C@@H](O)[C@H](O)[C@H]3O[C@@H]3OC[C@](O)(CO)[C@H]3O)cc(O)c12`, the activity remaining is 103%. For `C/C1=C/CC(C)(C)/C=C/C/C(C)=C/CC1`, the activity remaining was 122%. As for `Cc1cc(O)cc(=O)o1`, the figure is 116%.

The values above are taken from PubChem BioAssay.
